Measurements from PubChem BioAssay AID652017 (The Scripps Research Institute Molecular Screening Center, 2013).
The campaign covered roughly 370,000 compounds. About 3,800 (1%) were called active. No stated cut-off is given here; in the data, active means activation above about 7.8%; inactive means the rest. What follows is part of a selection rich in actives, with near analogues and random picks from the rest.

Test: SMARCA2 (BRM) function activators, primary screen, cell-based, luminescence, high throughput (AID 652017);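 further: 0% = vehicle wells and 100% = reference activator wells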
Settings: MG213 cells, MMTV-luciferase reporter, dexamethasone, overnight; at 9.1 µM; hits give high values
For `O=C(NCCc1c[nH]c2ccccc12)OCc1cn(-c2c(F)cccc2F)nn1`, the activation was -1.59% (inactive).
In the case of `COC(=O)C1=C(C)N(Cc2ccc(F)cc2)C(=S)NC1c1cccc(Cl)c1` (configuration not stated), the activation was -3.14% (inactive).
In the case of `O=C(CSc1nc2ccccc2nc1N1CCCCC1)N1CCN(S(=O)(=O)c2cccc([N+](=O)[O-])c2)CC1`, the activation was 5.57% (inactive).
For `Cc1ccc(SCC(=O)NC(=O)NCc2ccco2)c(C)c1`, the activation was -0.59% (inactive).
For `FC(F)(F)c1cccc(-c2cc3ccccc3nc2N2CCCC2)c1`, the activation was 0.37% (inactive).
With `Cc1sc2nc(SCC(=O)c3ccc(O)c(O)c3)n(Cc3ccco3)c(=O)c2c1C` the activation was -5.31% (inactive).
In the case of `CCN(C(=O)[C@@H](C1CC1)[C@@H](O)c1ccc2ccccc2c1)c1ccccc1`, the activation was -7.28% (inactive).
With `COc1ccc(-c2cc(C(=O)NC(Cc3c[nH]c4ccccc34)C(=O)O)c(C)o2)cc1OC` (configuration not stated) the activation was 3.58% (inactive).
With `COCOc1cccc(CN2CCC(C)(Oc3ccc(SC)cc3)C2)c1` (configuration not stated) the activation was -2.3% (inactive).
In the case of `O=C1C2CCCN2C(=O)N1CCCCN1CCN(c2cccc(C(F)(F)F)c2)CC1` (configuration not stated), the activation was 2.48% (inactive).
In the case of `Cc1ccc(Nc2cc(C)nc3c(C)ccc([N+](=O)[O-])c23)cc1`, the activation was -1.39% (inactive).
In the case of `O=C(CCC(=O)c1cccs1)NC1CCCCCC1`, the activation was -4.41% (inactive).
For `CCOC(=O)CSc1nc(C)cc2c1C(=O)OC2`, the activation was -2.43% (inactive).
With `COC(=O)C(C)n1cnc2c(nnn2-c2ccc(F)cc2)c1=O` (configuration not stated) the activation was 2.24% (inactive).
For `NS(=O)(=O)c1ccccc1NC(=O)c1c(O)c2ccccc2[nH]c1=O`, the activation was 9.94% (active).
In the case of `COc1ccc([C@H]2OC(=O)C[C@H]2C(=O)N2CCN(c3ccccc3F)CC2)cc1OC`, the activation was -3.16% (inactive).
In the case of `Cc1ccc2nnn(Cc3cccc(C(C)(C)C)c3O)c2c1`, the activation was -2.51% (inactive).
In the case of `CC(c1ccc(N)cc1)c1cn(C)c2ccccc12` (configuration not stated), the activation was 2.03% (inactive).
In the case of `COC(=O)[C@]12C[C@H](CC(=O)NCCCN3CCCC3=O)C(=O)N(CCc3ccc(OC)c(OC)c3)C1=C[C@H](COCc1ccccc1)O[C@@H]2C`, the activation was -2.89% (inactive).
With `CCCCCN1CCCCC(NC(=O)C(C)CCC)C1=O` (configuration not stated) the activation was -0.09% (inactive).
With `COc1ccc(S(=O)(=O)N(CC(=O)N/N=C/c2ccc(C(=O)O)cc2)Cc2ccccc2)cc1OC` the activation was 0.18% (inactive).
With `COc1cc(NC(=O)C2=C(C)OCCS2)c(Cl)cc1C(=O)NCCCN1CCCC(C)C1` (configuration not stated) the activation was -0.17% (inactive).
In the case of `CCOc1ncccc1C(=O)OCC(=O)N1c2ccccc2CC1C` (configuration not stated), the activation was -1.56% (inactive).
For `Cc1ncn2cc(-c3ccc(Cl)cc3Cl)[nH]c(=O)c12`, the activation was 5.25% (inactive).
With `COCCn1c(C)cc(C(=O)CSc2nc3ccccc3c(=O)n2C(C)COC)c1C` (configuration not stated) the activation was -2.97% (inactive).
For `CC(NC(=O)c1ccc(Cl)cc1)C(=O)N1CCCCC1` (configuration not stated), the activation was 0.9% (inactive).
For `O=C(CSc1nnc(COc2ccccc2)n1Cc1ccco1)c1ccc2ccccc2c1`, the activation was -6.31% (inactive).
With `COc1cccc(NS(=O)(=O)c2ccc(-c3coc(C)n3)cc2)c1` the activation was -3.45% (inactive).
With `CSc1ncc(C(=O)NCCCc2ccccc2)c(C)n1` the activation was -0.15% (inactive).
In the case of `COc1ccc(C(=O)Nc2ccc3c(c2)OCO3)cc1OC`, the activation was 16.7% (active).
For `O=C(CCCCO)c1ccc(O)c(Cl)c1`, the activation was -1.51% (inactive).
In the case of `O=C(Nc1ccc2c(c1)[C@@H]1C[C@@H](CC(=O)N3CCCCC3)O[C@@H](CO)[C@@H]1O2)NC1CCCCC1`, the activation was -1.84% (inactive).
For `C[C@@H]1ON(C)[C@H]2C[C@H]3c4[nH]c5cccc(-c6ccc7c(c6)OCO7)c5c4CCN3C[C@@H]12`, the activation was -5.68% (inactive).
In the case of `N#Cc1ccccc1NC(=O)c1cccc(COc2ccc(Cl)cc2Cl)c1`, the activation was 9.56% (active).
With `Cc1ccc(S(=O)(=O)NC2CCCCCC2)cc1C(N)=O` the activation was -2.18% (inactive).
In the case of `Cn1cc(/C=C/C(=O)N2CCCC(C(=O)c3ccc(C(F)(F)F)cc3)C2)cn1` (configuration not stated), the activation was 9.62% (active).
With `CC1CCN(C(=O)c2ccc3c(=O)n4c(nc3c2)CCCCC4)CC1` the activation was -1.07% (inactive).
In the case of `CC(=O)n1cc([C@H]2C=C(C(=O)N3CCOCC3)O[C@@H](OCc3ccc(CO)cc3)C2)c2ccccc21`, the activation was -0.72% (inactive).
In the case of `COC(=O)C1C(=O)c2c([nH]c(C(=O)OCCSC)c2C)CC1C` (configuration not stated), the activation was 15.2% (active).
In the case of `CC(C)(C)c1ccc(CSc2nnc(-c3cccs3)o2)cc1`, the activation was -1.53% (inactive).
For `CCC(=O)OCCCN1C(=O)CCC12CCC(c1ccccc1)CC2` (configuration not stated), the activation was -3.5% (inactive).
In the case of `Cc1ccc(C(=O)Nc2nc3ccc(Cl)cc3s2)o1`, the activation was 12.3% (active).
For `Cc1ccc(CN(N=Nc2nonc2N)c2nonc2N)c(C)c1`, the activation was -3.9% (inactive).
In the case of `O=C(Nc1nnc(CCc2ccccc2)s1)C1CCCO1` (configuration not stated), the activation was 8.46% (active).
In the case of `Cc1cccc(C(=O)Nc2ccc(C(=O)/C=C/c3cccs3)cc2)c1`, the activation was 7.01% (inactive).
In the case of `C[C@H](CO)N1C[C@H](C)[C@@H](CN(C)S(=O)(=O)c2ccc(F)cc2)Oc2ccc(NC(=O)CCC(F)(F)F)cc2C1=O`, the activation was 1.28% (inactive).
With `CCc1ccccc1NC(=O)CSc1nnc(-c2cccs2)o1` the activation was 5.4% (inactive).
For `Cc1n[nH]c(=O)nc1N/N=C/c1cccs1`, the activation was 9.22% (active).
In the case of `CCC1CCC/C1=N\NC(=O)c1ccc(Cl)cc1` (configuration not stated), the activation was 10.3% (active).
In the case of `CN[C@H]1C[C@H]2c3cc(N4CCOCC4)ccc3CCN2C[C@H]1[C@H](C)O`, the activation was -3.84% (inactive).
For `CCc1ccc(NC2Nc3cc(C)nn3S2)cc1` (configuration not stated), the activation was 8.13% (active).
In the case of `CC(OC(=O)c1cc2ccccc2o1)C(=O)Nc1ccc(N2CCOCC2)cc1` (configuration not stated), the activation was -1.72% (inactive).
In the case of `Clc1ccc(-n2c(SC/C=C/c3ccccc3)nnc2-c2ccco2)cc1`, the activation was -3.27% (inactive).
With `O=C(CSc1c2c(nc3ccc(Cl)cc13)CCCC2)NCc1ccco1` the activation was 3.79% (inactive).
In the case of `O=C(Nc1cccc([N+](=O)[O-])c1)c1ccc2c(c1)OCO2`, the activation was 8.1% (active).
For `C#CCN([C@H](C(=O)OC)C(C)CC)S(=O)(=O)c1ccccc1Br` (some centres not stated), the activation was -1.68% (inactive).
For `CC(=O)OC12CCCN(C1)/C(=C/c1ccncc1)C2` (configuration not stated), the activation was -3.2% (inactive).
In the case of `Cc1ccc(NC(=O)Nc2cc(C)nn2-c2ccccc2)cc1`, the activation was -3.87% (inactive).
For `CCN(CC)C(=O)c1sc2nc(-c3ccccc3)ccc2c1N`, the activation was 9.84% (active).
With `COC(=O)c1ccccc1-n1cc(COC(=O)NCCc2ccccc2)nn1` the activation was -2.76% (inactive).
With `O=S(=O)(Cc1ccccc1)c1nc2ccccc2n1Cc1ccccn1` the activation was 7.86% (active).
In the case of `COc1ccccc1OCCNC(=O)CCNC(=O)c1ccccc1Cl`, the activation was 0.37% (inactive).
For `COCC1CCN(C(=O)C2CCC(=O)N(CC3CCCCC3)C2)CC1` (configuration not stated), the activation was -3.22% (inactive).
In the case of `O=C(O)CSCc1ccc(C(=O)O)o1`, the activation was 0.73% (inactive).
With `COc1cccc(Cn2cc(COC(=O)Nc3ccc(F)cc3)nn2)c1` the activation was -0.28% (inactive).
In the case of `O=C1NC[C@H](Cc2ccc(O)cc2)N(C[C@@H]2CCCN2C[C@H](Cc2ccccc2)N2C[C@H](Cc3ccccc3)N(CC3CCCCC3)C(=O)C2=O)C1=O`, the activation was -2.98% (inactive).
For `COc1ccc(S(=O)(=O)N(C)C[C@H]2Oc3c(NC(=O)Nc4ccc5c(c4)OCO5)cccc3C(=O)N([C@H](C)CO)C[C@@H]2C)cc1`, the activation was -0.71% (inactive).
In the case of `CCOC(=O)c1ccccc1NC(=O)c1c(N)n(C)c(=O)[nH]c1=O`, the activation was -0.83% (inactive).
In the case of `COc1ccc(OC)c2c(N)c(C#N)c(C(F)(F)C(F)(F)F)nc12`, the activation was 1.9% (inactive).
With `COc1ccc(S(=O)(=O)N2CCOCC2)cc1NC(=O)Cc1coc2cc(C)ccc12` the activation was -0.89% (inactive).
In the case of `Cc1cc(Br)cn2c(Cc3ccccc3C(F)(F)F)c(-c3ccc(Cl)cc3)nc12`, the activation was 3.06% (inactive).
In the case of `CCC(NC(=O)C1C2C=CC3(CN(Cc4ccccc4)C(=O)C13)O2)c1ccccc1` (configuration not stated), the activation was -1.92% (inactive).
For `Cc1nc(N=C(N)N)nc2c(C)cccc12`, the activation was 18.7% (active).
With `Cc1ccc(CNC(=O)COc2ccc(S(=O)(=O)NC(C)C)cc2)cc1` the activation was -3.1% (inactive).
In the case of `CC(C)(COC(=O)Nc1ccccc1)COC(=O)Nc1ccccc1`, the activation was -1.85% (inactive).
With `Cc1ccc(/C=N/NC(=O)COc2ccccc2-c2ccccc2)cc1` the activation was -0.77% (inactive).
In the case of `CCNC(=S)N1CCN(c2ncccn2)CC1`, the activation was 8.35% (active).
In the case of `COc1ccc2nc(/N=C(\N)NC(=O)Nc3ccccc3)nc(C)c2c1`, the activation was 28.8% (active).
For `O=C(C[C@H]1CC[C@@H](NC(=O)c2ccncc2)[C@@H](CO)O1)NCC1CC1`, the activation was -1.73% (inactive).
In the case of `CN1CCc2c(sc3c2c(NCc2ccco2)nc2nnnn23)C1`, the activation was 0.32% (inactive).
For `O=C(NCc1ccccn1)c1cnc2sccn2c1=O`, the activation was 8.52% (active).
With `CCCOc1ccc(Oc2c(Cl)cnn(Cc3cccc4ccccc34)c2=O)cc1` the activation was -0.93% (inactive).
For `COC(=O)[C@]12C[C@H](CC(=O)NCc3ccc(C)o3)C(=O)N(CCC3=CCCCC3)C1=C[C@H](C(C)(C)C)O[C@@H]2C`, the activation was 3.47% (inactive).
In the case of `Cc1ccc(Nc2ccccc2N)cc1`, the activation was 0.3% (inactive).
In the case of `CCOC(=O)N1CCN(Cc2nc3cc(NC(=O)CC)ccc3n2CC)CC1`, the activation was -1.94% (inactive).
In the case of `Cc1cnc(C(=O)N2CCCC(C(=O)c3ccc(C(F)(F)F)cc3)C2)cn1` (configuration not stated), the activation was 1.89% (inactive).
In the case of `Cc1cc(=O)[nH]c(N/N=C/c2ccc3c(c2)OCCO3)n1`, the activation was 8.3% (active).
In the case of `COc1ccccc1-c1sc2ccccc2c1-c1ccc(Br)nc1`, the activation was -0.09% (inactive).
In the case of `COc1ccc(CCNC(=O)CN(c2ccccc2)S(C)(=O)=O)cc1`, the activation was -1.26% (inactive).
For `Cc1cc(=O)[nH]c(SCC(=O)Nc2ccc(Cl)cc2C)n1`, the activation was -2.94% (inactive).
With `COc1cc(/C=N/NC(=O)c2ccccc2)ccc1OS(=O)(=O)c1ccccc1` the activation was 11.6% (active).
In the case of `Cc1ccnc(-n2sc3ccccc3c2=O)n1`, the activation was 1.96% (inactive).
